Values without a mark were called inactive. Inconclusive results are not listed. Entries that show only a call come without a potency. The source made the active and inactive calls. Calls come from the whole dose curve; as a rule, active = well fitted curve in the direction sought with a large enough effect in the repeat runs; inconclusive = weak or mixed curves; inactive = no such curve, though single readings can be large; an effect the other way counts as inactive or inconclusive.
Assay: qHTS RealTime-Glo MT Cell Viability Assay in HEK293 cells - 32 hour (AID 1224868); note: top concentration of the series differs between compounds
Details: RealTime-Glo luminescence; series mostly up to 76.8 µM
How it was run: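 Quantitative high-throughput screen of the Tox21 10K library in HEK293: cells and RealTime-Glo reagents plated together, compound added at 5 h, luminescence monitored through 40 h at 37 C.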
With `CCOP(=S)(OCC)Oc1ccc(Cl)cc1Cl` the Potency was “inactive”. With `CCC1(c2cccc(O)c2)CCCCN(C)C1` (stereo not drawn) the Potency was “inactive”. In the case of `CCN[C@@H](C)Cc1ccccc1`, the Potency is reported as “inactive”. In the case of `CCOC(=O)C(SP(=S)(OC)OC)c1ccccc1` (stereo not drawn), the Potency is reported as “inactive”. With `CC1NCCOC1c1ccccc1` (stereo not drawn) the Potency was “inactive”. For `CC(C)(N)Cc1ccc(Cl)cc1`, the Potency was “inactive”. With `Oc1ccc2c3c1O[C@H]1[C@@H](O)C=C[C@H]4[C@@H](C2)NCC[C@@]341` the Potency was “inactive”. In the case of `N[C@@H]1C[C@H]1c1ccccc1`, the Potency is reported as “inactive”. With `CCOC(=O)c1ncn2c1CN(C)C(=O)c1c(I)cccc1-2` the Potency was “inactive”. With `O=P(O)(O)c1ccccc1` the Potency was “inactive”. In the case of `CCCCCCC1CCOC1=O` (stereo not drawn), the Potency is reported as “inactive”. For `O=C(O)C(Br)(Br)Br`, the Potency was “inactive”. With `CC(C)N(Cc1ccccc1)C(=O)C(C)(C)C` the Potency was “inactive”. In the case of `CCCN1CCC[C@@H]2Cc3[nH]ncc3C[C@H]21`, the Potency is reported as “inactive”.

Assay: A CellTox Green Cytotoxicity Assay to monitor cytotoxicity in HEK293 cells - 0 hour (AID 1224869)
Details: CellTox Green fluorescence; series mostly up to 76.8 µM
How it was run: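 Nonlytic real-time cytotoxicity: HEK293 + CellTox Green reagent plated, 5 h preincubation, pintool compound addition (23 nL in DMSO), 37 C for 40 h, fluorescence measured at successive time points.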
With `CCC(=O)OC1(c2ccccc2)CCN(C)CC1` the outcome was “inactive”. With `CCCCOC(C)=O` the outcome was “inactive”. With `COC1=CC(=O)O[C@@H](/C=C/c2ccccc2)C1` the outcome was “inactive”. With `CCC(C(N)=O)N1CCCC1=O` (stereo not drawn) the outcome was “inactive”. With `O=C(O)CBr` the outcome was “inactive”. In the case of `CC(C)c1ccc(O)cc1`, the outcome is reported as “inactive”. In the case of `[P]#[In]`, the outcome is reported as “inactive”. For `CC1N=C(N)OC1c1ccccc1` (stereo not drawn), the outcome was “inactive”. In the case of `CCCOc1nn(C(=O)NS(=O)(=O)c2ccccc2C(=O)OC)c(=O)n1C`, the outcome is reported as “inactive”. With `COC(=O)[C@@H](N)CCCN/C(N)=N/[N+](=O)[O-]` the outcome was “inactive”. With `CCN[C@@H](C)Cc1cccc(C(F)(F)F)c1` the outcome was “inactive”. For `O=c1[nH]oc2c1CCNC2`, the outcome was “inactive”. With `CC(C)(C)C(=O)Cl` the outcome was “inactive”. In the case of `CCCOC(=O)Cc1ccc(OCC(=O)N(CC)CC)c(OC)c1`, the outcome is reported as “inactive”. `Cc1ccc2c(c1)C1CN(C)CCC1N2` (stereo not drawn) gave a cytotoxicity of -0.0492% [at 15.8 µM]. In the case of `C=CCN1CC[C@]23CCCC[C@H]2[C@H]1Cc1ccc(O)cc13`, the outcome is reported as “inactive”. With `O=C(Cl)C(Cl)Cl` the outcome was “inactive”. In the case of `CCOC1Oc2ccc(OS(C)(=O)=O)cc2C1(C)C` (stereo not drawn), the outcome is reported as “inactive”. `Brc1c(Br)c(Br)c(Br)c(Br)c1Br` gave a cytotoxicity of 20.1% [at 6.97 µM]. With `CCOP(=S)(OCC)Oc1ccc(Cl)cc1Cl` the outcome was “inactive”. In the case of `CCC1(c2cccc(O)c2)CCCCN(C)C1` (stereo not drawn), the outcome is reported as “inactive”. For `CCN[C@@H](C)Cc1ccccc1`, the outcome was “inactive”. With `CCOC(=O)C(SP(=S)(OC)OC)c1ccccc1` (stereo not drawn) the outcome was “inactive”. In the case of `CC1NCCOC1c1ccccc1` (stereo not drawn), the outcome is reported as “inactive”. In the case of `CC(C)(N)Cc1ccc(Cl)cc1`, the outcome is reported as “inactive”. In the case of `Oc1ccc2c3c1O[C@H]1[C@@H](O)C=C[C@H]4[C@@H](C2)NCC[C@@]341`, the outcome is reported as “inactive”. For `N[C@@H]1C[C@H]1c1ccccc1`, the outcome was “inactive”. In the case of `CCOC(=O)c1ncn2c1CN(C)C(=O)c1c(I)cccc1-2`, the outcome is reported as “inactive”. For `O=P(O)(O)c1ccccc1`, the outcome was “inactive”. With `CCCCCCC1CCOC1=O` (stereo not drawn) the outcome was “inactive”. For `Clc1cc2c(cc1Cl)Oc1cc(Cl)c(Cl)cc1O2`, the cytotoxicity was -18% [at 0.29 µM]. In the case of `O=C(O)C(Br)(Br)Br`, the outcome is reported as “inactive”. With `CC(C)N(Cc1ccccc1)C(=O)C(C)(C)C` the outcome was “inactive”. For `CCCN1CCC[C@@H]2Cc3[nH]ncc3C[C@H]21`, the outcome was “inactive”.

Assay: qHTS RealTime-Glo MT Cell Viability Assay in HepG2 cells - 40 hour (AID 1224870); note: potency is the fitted concentration of half-maximal effect
Details: RealTime-Glo luminescence; series mostly up to 76.8 µM
How it was run: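 Real-time viability: cells seeded at 600 per well together with NanoLuc and cell-permeant prosubstrate, compounds added after 5 h incubation. Luminescence tracked at 0, 8, 16, 24, 32 and 40 h of exposure.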
For `CCC(=O)OC1(c2ccccc2)CCN(C)CC1`, the Potency was “inactive”. For `CCCCOC(C)=O`, the Potency was “inactive”. For `COC1=CC(=O)O[C@@H](/C=C/c2ccccc2)C1`, the Potency was “inactive”. For `CCC(C(N)=O)N1CCCC1=O` (stereo not drawn), the Potency was “inactive”. In the case of `O=C(O)CBr`, the Potency is reported as “inactive”. For `CCCN1CCC[C@@H]2Cc3nc(N)ncc3C[C@H]21`, the Potency was “inactive”. In the case of `CC(C)c1ccc(O)cc1`, the Potency is reported as “inactive”. For `[P]#[In]`, the Potency was “inactive”. For `CC1N=C(N)OC1c1ccccc1` (stereo not drawn), the Potency was “inactive”. For `CCCOc1nn(C(=O)NS(=O)(=O)c2ccccc2C(=O)OC)c(=O)n1C`, the Potency was “inactive”. With `COC(=O)[C@@H](N)CCCN/C(N)=N/[N+](=O)[O-]` the Potency was “inactive”. With `CCN[C@@H](C)Cc1cccc(C(F)(F)F)c1` the Potency was “inactive”. In the case of `O=c1[nH]oc2c1CCNC2`, the Potency is reported as “inactive”. With `CC(C)(C)C(=O)Cl` the Potency was “inactive”. In the case of `CCCOC(=O)Cc1ccc(OCC(=O)N(CC)CC)c(OC)c1`, the Potency is reported as “inactive”. `Cc1ccc2c(c1)C1CN(C)CCC1N2` (stereo not drawn) showed an activity change, negative = cytotoxic of 2.24% [at 15.8 µM]. For `C=CCN1CC[C@]23CCCC[C@H]2[C@H]1Cc1ccc(O)cc13`, the Potency was “inactive”. For `O=C(Cl)C(Cl)Cl`, the Potency was “inactive”. For `CCOC1Oc2ccc(OS(C)(=O)=O)cc2C1(C)C` (stereo not drawn), the Potency was “inactive”. `Brc1c(Br)c(Br)c(Br)c(Br)c1Br` showed an activity change, negative = cytotoxic of -3.64% [at 6.97 µM]. With `CCOP(=S)(OCC)Oc1ccc(Cl)cc1Cl` the Potency was “inactive”. For `CCC1(c2cccc(O)c2)CCCCN(C)C1` (stereo not drawn), the Potency was “inactive”. For `CCN[C@@H](C)Cc1ccccc1`, the Potency was “inactive”. For `CCOC(=O)C(SP(=S)(OC)OC)c1ccccc1` (stereo not drawn), the Potency was “inactive”. For `CC1NCCOC1c1ccccc1` (stereo not drawn), the Potency was “inactive”. With `CC(C)(N)Cc1ccc(Cl)cc1` the Potency was “inactive”. With `Oc1ccc2c3c1O[C@H]1[C@@H](O)C=C[C@H]4[C@@H](C2)NCC[C@@]341` the Potency was “inactive”. With `N[C@@H]1C[C@H]1c1ccccc1` the Potency was “inactive”. With `CCOC(=O)c1ncn2c1CN(C)C(=O)c1c(I)cccc1-2` the Potency was “inactive”. With `O=P(O)(O)c1ccccc1` the Potency was “inactive”. With `CCCCCCC1CCOC1=O` (stereo not drawn) the Potency was “inactive”. `Clc1cc2c(cc1Cl)Oc1cc(Cl)c(Cl)cc1O2` gave an activity change, negative = cytotoxic of -10.5% [at 0.29 µM]. For `O=C(O)C(Br)(Br)Br`, the Potency was 49 µM (active). In the case of `CC(C)N(Cc1ccccc1)C(=O)C(C)(C)C`, the Potency is reported as “inactive”. With `CCCN1CCC[C@@H]2Cc3[nH]ncc3C[C@H]21` the Potency was “inactive”.

Reference: PubChem BioAssay (Tox21)
Note: nearly all actives have a fitted effect of over 50% in size.
